Assay results from PubChem BioAssay AID504408 (Broad Institute, 2011).
Among all 300,000 compounds or so, about 5,200 (1.7%) were called active.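 The calls were made as follows: active = mean replicate activation of at least 50% with a set share of replicates each reaching 50%; inconclusive = only one of those two conditions met; inactive = mean below 50% and too few replicates reaching it.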 The full list was thinned out, with actives kept by preference.

Test: HSF-1 activators, primary screen, NIH3T3-HGL cells, MG132 stress, luminescence, single point (AID 504408);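 also: 0% = median of the neutral control wells and 100% = twice that signal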
Settings: NIH3T3-HGL HSF-1 luciferase reporter, MG132, 8 h; at 9 µM; active compounds read high; 100% = twice DMSO control signal

activation, active:
COc1ccc(-c2csc(Nc3ccccn3)n2)cc1 57.4%
CC1Cc2ccccc2N1C(=O)CSc1nc2ccccc2o1 (configuration not stated) 67.8%
Nc1cccc2c1C(=O)N(Cc1nnc(-c3ccccc3Br)o1)C2=O 54.8%
COc1ccc2c(c1OC)C(=O)OC2Nc1nc(-c2ccccc2)cs1 (configuration not stated) 139%
CC(=O)NC(Cc1c[nH]c2ccccc12)C(=O)O (configuration not stated) 56%
CCOc1cccc(/C=C/c2ccc3ccccc3n2)c1OC(C)=O 132%
O=C(/C=C/NCc1ccc(F)cc1)c1ccccc1 57.4%
COc1ccc(/C=C(\C#N)c2c[nH]c3ccccc23)cc1 69.3%
Cc1cc(C)c2c(NC(=O)C3CC3)nn(C)c2n1 56.3%
Cc1ccc(CSc2nc3[nH]ncc3c(=O)[nH]2)cc1 87.9%

activation, inactive:
CCc1ccc(NC(=O)c2ccc(Cn3cc([N+](=O)[O-])cn3)cc2)cc1 -1.45%
Cc1nc2ccccc2cc1C(=O)N/N=C/c1ccc([N+](=O)[O-])cc1 10.7%
COc1cccc(N2CC(C(=O)NCc3n[nH]c(=O)c4ccccc34)CC2=O)c1 (configuration not stated) 8.81%
Cc1ccc(S(=O)(=O)CCC(=O)Nc2nnc(CC(C)C)s2)cc1 16.5%
NC(=O)C1CCN(C(=O)c2cn(-c3ccccc3)nc2-c2cccnc2)CC1 32.4%
COc1ccccc1NC(=O)COC(=O)c1ccccc1SCC(=O)N1CCCC1 -2.69%
CC(=O)N/C(=C\c1ccccc1)C(=O)OC(C)C(=O)N(C)c1ccccc1 (configuration not stated) 2.37%
CC(=O)c1c(C)[nH]c(C(=O)COC(=O)CCOc2ccc(C)cc2)c1C -0.193%
O=C(NCCCNc1ccc([N+](=O)[O-])cc1Cl)c1ccccc1F -9.78%
COc1ccccc1C(=O)NC(=O)COC(=O)c1ccco1 -0.902%
CCOc1cc(/C=C2\SC(N3CCCCC3)=NC2=O)ccc1O 34.2%
C=CCN1C(=O)C(Cc2cccc(Cl)c2)S/C1=N/N=C/c1ccco1 (configuration not stated) 23.1%
CCN(CC)CCn1c2c(c(SCC(=O)Nc3ccc(C(C)C)cc3)nc1=O)CCC2 8.29%
CCn1c(COc2ccc(OC)cc2)nnc1SCC(=O)Nc1cc(OC)ccc1OC 19.9%
CCOc1ccc(NS(=O)(=O)c2ccc(C(=O)NC3CCN(Cc4ccccc4)CC3)cc2)cc1 -18.5%
COc1cc2c(cc1OC)C(Cc1cc(OC)c(OC)cc1[N+](=O)[O-])=NCC2 -5.53%
Cc1ccc(-c2csc(NC(=O)C3=COCCO3)n2)cc1C 31.4%
O=C(NNc1ncnc2c1cnn2-c1ccccc1)c1ccco1 13.2%
COc1ccc(/C=C(/NC(=O)c2ccc(C)cc2)c2nc3ccccc3[nH]2)cc1OC -0.506%
Cc1ccc(S(=O)(=O)CCC(=O)OCC(=O)N(C)C2CCS(=O)(=O)C2)cc1 (configuration not stated) 2.33%
COc1ccc(N2CCN(C(=O)CCNC(=O)c3ccc(Br)cc3)CC2)cc1 6.12%
Cc1cc(C)cc(NC(=O)COc2coc(CN3CCN(c4ccccc4)CC3)cc2=O)c1 1.43%
Cc1ccc(S(=O)(=O)n2cccc2CO)cc1 3.66%
CCc1noc(C)c1C(=O)Oc1ccc(N(C)S(=O)(=O)c2ccc(C)c(C)c2)cc1 -16.6%
Nc1c(C(=O)Nc2ccc3c(c2)OCCO3)nnn1Cc1ccccc1 43.5%
Cc1ccc2nc(N3CCN(C(=O)c4ccco4)CC3)sc2c1 12.9%
Cc1csc(=O)n1CC(=O)OCC(=O)N(CC(C)C)c1c(N)n(Cc2ccccc2)c(=O)[nH]c1=O 1.95%
CC(C)Nc1nnc(SC(C)C(=O)N(C)C2CCCCC2)s1 (configuration not stated) 7.73%
Nc1scc(-c2ccncc2)c1Cl 11.5%
COc1cccc2sc(Nc3nc(C)c(C(C)=O)s3)nc12 -3.69%
Cc1cccc(N2CC(C(=O)Nc3ccccc3N3CCCC3)CC2=O)c1C (configuration not stated) -9.91%
O=C(NCCSc1ncc(-c2ccccc2)[nH]1)c1ccco1 10.6%
O=C(Cc1cc(=O)[nH][nH]1)N/N=C/c1ccccc1[N+](=O)[O-] -2.04%
CC1CCN(C2=NC(=O)/C(=C/c3ccc(O)cc3)S2)CC1 8.53%
COC(=O)N/N=C/c1c[n+]([O-])c2ccccc2[n+]1[O-] 0.846%
Cc1ccccc1Nc1nc(N)nc(CSc2nnc3ccccn23)n1 -3.03%
O=C(CCCN=C1NS(=O)(=O)c2ccccc21)OCC(=O)c1ccc(F)c(F)c1 -1.2%
COC(=O)c1c(NC(=O)CSc2nncs2)sc2c1CCCCC2 17.2%
O=C(COc1ccccc1)Nc1ccc(F)cc1 1.97%
Brc1cnc2ccccc2c1N1CCCCC1 4.42%
CCN1CCN(C(c2cccnc2)c2cc(Cl)c3cccnc3c2O)CC1 (configuration not stated) -83.7%
CN1C(C(=O)NCc2ccco2)CC2Cn3c(nc4ccccc43)C21 (configuration not stated) -8.57%
O=C(COc1coc(CN2CCN(c3ccccc3)CC2)cc1=O)N1CCc2ccccc21 1.05%
N#C/C(=C/c1cccc([N+](=O)[O-])c1)c1nnc2n1CCCCC2 -2.78%
O=[N+]([O-])c1ccccc1/C=C/CN1CCC(O)CC1 -18.5%
CCN(C(=O)COC(=O)/C=C/c1nc2ccccc2s1)C1CCS(=O)(=O)C1 (configuration not stated) 16.8%
Cc1cc(NC(=O)C(C)SCC(=O)Nc2ccccc2N2CCCCC2)no1 (configuration not stated) 10.3%
